# Screening results from PubChem.
# EP2 antag = EP2 receptor (human) inhibition. C6 glioma cells expressing human EP2, cAMP TR-FRET; cells stimulated with saturating PGE2. inhibition, % at 25 µM. 0.52% of 260,000 active;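 active = percent inhibition above 40 after rounding to a whole number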;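 note: rat C6 glioma host cells with rolipram phosphodiesterase inhibitor present; the protocol text gives 20 µM as final concentration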
# CHT PAM = allosteric activators of human choline transporter CHT; Q9GZV3; CHT-expressing cells, membrane potential dye, choline EC20; active compounds read high; LV-AA mutant CHT in HEK293 cells; B-score at 10 µM; 0.49% of 310,000 active;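 active = initial fluorescence not abnormally high and integrated response B-score, plate-corrected, over 3 SD above library mean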
# Target sequence (Q9GZV3 whole entry, looked up): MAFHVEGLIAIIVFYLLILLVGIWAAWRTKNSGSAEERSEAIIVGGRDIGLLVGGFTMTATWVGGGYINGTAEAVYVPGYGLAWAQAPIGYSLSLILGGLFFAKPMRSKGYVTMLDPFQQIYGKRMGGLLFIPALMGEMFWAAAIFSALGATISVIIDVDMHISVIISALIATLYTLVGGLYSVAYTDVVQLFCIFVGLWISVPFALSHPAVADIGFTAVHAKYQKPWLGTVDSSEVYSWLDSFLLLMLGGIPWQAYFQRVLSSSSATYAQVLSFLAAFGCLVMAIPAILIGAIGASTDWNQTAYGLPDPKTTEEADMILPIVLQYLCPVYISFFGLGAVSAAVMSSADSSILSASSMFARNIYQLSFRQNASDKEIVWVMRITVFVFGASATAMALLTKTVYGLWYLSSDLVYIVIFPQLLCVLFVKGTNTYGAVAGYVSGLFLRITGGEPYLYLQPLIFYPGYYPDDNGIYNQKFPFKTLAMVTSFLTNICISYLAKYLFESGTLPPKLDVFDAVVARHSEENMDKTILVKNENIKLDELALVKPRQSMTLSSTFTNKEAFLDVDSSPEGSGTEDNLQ
# CHT inh = inhibitors of human choline transporter CHT | Q9GZV3 | CHT-expressing cells, membrane potential dye, choline response; active compounds read low | B-score at 10 µM | 0.86% of 310,000 active | AID 488975;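 active = B-score over 3 SD under the library average, and starting fluorescence ratio not unusually high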;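 note: choline stimulus applied at its EC90 after an EC20 pre-addition; B-score computed on integrated fluorescence ratio after choline addition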
# EP2 mod = EP2 receptor (human) modulation. EP2-expressing cells, cAMP HTRF FRET, PGE2 co-stimulation. induction, % at 25 µM. 0.83% of 260,000 active;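 active = compounds whose cAMP rise, as percent of the full-agonist control response, exceeds 60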;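 note: rat C6 glioma line stably carrying human EP2 under a CMV promoter; the protocol text gives 20 µM as final concentration; 100% = response of wells given 1 µM PGE2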
# The depositor's hits bear a star; i = inactive; . = no result shown; ! = not active in a repeat. In the library only some 2% were active in any assay of this set; here they are far more common.
SMILES,EP2 antag,CHT PAM,CHT inh,EP2 mod
CCCC(c1nnnn1C(C)(C)CC)N(Cc1ccco1)Cc1cc2cc(C)c(C)cc2[nH]c1=O (stereo unspecified),31,.,.,66*
CCOC(=O)c1c(NC(C)=O)sc([N+](=O)[O-])c1C1CC1,10,.,.,-2
CCOCC(=O)Nc1nc2c(s1)C(=O)CC(C)(C)C2,10,i,i,12
Fc1ccc2[nH]c3c(N4CCN(c5ccccc5)CC4)ncnc3c2c1,88*,i,i,-44
CCSc1cc(N2CCCC2)nc(-c2ccccc2)n1,7,i,i,64*
O=C(NCCc1nc(-c2ccncc2)n[nH]1)C1(c2ccccc2)CC1,6,.,.,-21
CCN1CCN(c2nc(-c3ccncc3)nc3ccccc23)CC1,.,i,-6.9*,19
NC(=O)c1c(NC(=O)c2cc(Cl)ccc2Cl)sc2c1CCCC2,6,.,.,-49
CCCNC(=O)c1nnsc1S(=O)c1ccc(Cl)cc1 (stereo unspecified),69*,.,.,-74
Cc1cc(N2C(=O)C(O)=C(C(=O)c3ccc(C)o3)C2c2cccs2)no1 (stereo unspecified),56*,i,i,52
CCOC(=O)c1[nH]c2ccc(C)cc2c1NC(=O)CN1CCCCC1,11,i,i,-41
CC(C)c1ccc2c(c1)CC[C@@H]1[C@](C)(CN)CCC[C@@]21C,90*,.,.,-6
COC(=O)c1ccc(-c2ccco2)n1Cc1cc(C)ccc1C,6,i,i,62*
COc1cc(NS(=O)(=O)c2ccc(NC(=S)NC(=O)c3sc4ccccc4c3Cl)cc2)nc(OC)n1,126*,i,i,-3
S=C(Nc1cccc(Cl)c1)NC1CC2CCCC(C1)N2C1CCCC1 (stereo unspecified),13,i,i,-95
CC(=O)N1c2ccc(N=Cc3cc(Br)cc(Br)c3O)cc2CC1C (stereo unspecified),8,i,-5.3*,13
O=C(O)[C@@H]1[C@H](C(=O)Nc2cccc3cccnc23)[C@@H]2CC[C@H]1O2,58*,.,.,-54
COc1ccc(N2CCN(c3ncnc4c3[nH]c3ccccc34)CC2)cc1,54*,i,i,-45
CCOc1ccc2cc(C#N)c(SCC(N)=O)nc2c1,18,.,.,41
COCC(C)NC(=O)c1cc(-c2ccc(Cl)cc2Cl)on1 (stereo unspecified),16,.,.,-99
CN(C)c1ncnc2c1ncn2C1OC(CO)C(O)C1O (stereo unspecified),15,i,i,-1
CC(C)OC(=O)CNc1n[nH]c(=S)[nH]c1=O,101*,.,.,-30
Cc1cccc2cc(C(c3nnnn3CC3CCCO3)N3CCCCCC3)c(=O)[nH]c12 (stereo unspecified),14,.,.,57
CCCCCC(=O)Nc1cc(N(C)C)nc2ccccc12,40*,i,i,.
CO[C@H]1/C=C/O[C@@]2(C)Oc3c(C)c(O)c4c(O)c(c(C=NN5CCN(C)CC5)c(O)c4c3C2=O)NC(=O)/C(C)=C\C=C\C(C)[C@H](O)[C@@H](C)[C@@H](O)[C@@H](C)[C@@H](OC(C)=O)[C@@H]1C (stereo partly specified),11,.,.,-4
SMILES,EP2 antag,CHT PAM,CHT inh,EP2 mod
CN(C)C[C@H]1CCC2=C(C1=O)C(c1ccc(Cl)c(Cl)c1)C1=C(CC[C@H](CN(C)C)C1=O)O2,55*,.,.,-12
CCOc1ccccc1C(=O)Nc1nc2c(s1)C(=O)CC(C)(C)C2,69*,.,.,-22
Cc1ccc(S(=O)(=O)N2CCN(C(=O)CN3CCOCC3)C2C(C)C)cc1 (stereo unspecified),7,i,i,5
Cc1nc(C)n(C(C)CNC(=O)CN2C(=O)COc3ccc(C(C)(C)C)cc32)n1 (stereo unspecified),2,.,.,13
CCn1cc(C(=O)O)c(=O)c2cnc(N3CCNCC3)nc21,17,11*,i,20
CC(=O)OCCCNc1cc(Sc2nc3ccccc3s2)c2nonc2c1[N+](=O)[O-],41*,i,i,-21
Cc1ccccc1Oc1nc2c(C)cccn2c(=O)c1/C=C(\C#N)C(=O)NC1CCS(=O)(=O)C1 (stereo unspecified),9,i,i,-26
COC(=O)c1sccc1NC(=O)CSc1cccc(Cl)c1Cl,.,i,i,61*
COc1cccc(OC)c1OCCCCN1CCC(Cc2ccccc2)CC1,2,i,i,-6
Cc1cc2nc(C)n(CCCNC(=O)Nc3ccc(C#N)cc3)c2cc1C,14,i,i,-12
S=c1[nH]nc(-c2ccco2)n1/N=C/c1cccc(Cl)c1Cl,1,i,i,61*
N#C[C@H](c1ccccc1)N1CCCN([C@@H](C#N)c2ccccc2)C1c1ccccc1O (stereo partly specified),43*,.,.,4
CCOC(=O)c1cc(-c2ccccc2)nc2ccc(C)cc12,4,i,i,66*
COc1ccc(-c2noc(C3CCCN(S(=O)(=O)c4ccc(OC)cc4)C3)n2)cc1 (stereo unspecified),18,.,.,-76
Cc1nn(-c2ccc([N+](=O)[O-])cc2)c2c1C(c1cccc(Br)c1)N1C(=N2)C(=O)Nc2ccccc21 (stereo unspecified),8,i,-6.6*,-5
O=C(c1ccc(CN2CCc3ccccc3C2)cc1)N1CCCCC1,15,i,i,18
